Screening results (PubChem BioAssay)
USP10 block: inhibitors of human USP10 deubiquitinase; Q14694; purified USP10, Ub-rhodamine fluorescence, 60 min; 47,000 compounds, 1.1% hits; inhibition, % at 20 µM
UCHL1 inh: inhibitors of human UCHL1 deubiquitinase. P09936. purified UCHL1, Ub-rhodamine cleavage fluorescence. inhibition, % at 20 µM. 47,000 compounds, 0.2% hits. AID 1645859
USP17 block: blocks human USP17 ubiquitin-rhodamine cleavage; inhibition, % at 50 µM; purified USP17, Ub-rhodamine cleavage fluorescence, 3 h; A8MUK1; 47,000 compounds, 6.5% hits; AID 1645855
Target sequence (A8MUK1 whole entry, looked up): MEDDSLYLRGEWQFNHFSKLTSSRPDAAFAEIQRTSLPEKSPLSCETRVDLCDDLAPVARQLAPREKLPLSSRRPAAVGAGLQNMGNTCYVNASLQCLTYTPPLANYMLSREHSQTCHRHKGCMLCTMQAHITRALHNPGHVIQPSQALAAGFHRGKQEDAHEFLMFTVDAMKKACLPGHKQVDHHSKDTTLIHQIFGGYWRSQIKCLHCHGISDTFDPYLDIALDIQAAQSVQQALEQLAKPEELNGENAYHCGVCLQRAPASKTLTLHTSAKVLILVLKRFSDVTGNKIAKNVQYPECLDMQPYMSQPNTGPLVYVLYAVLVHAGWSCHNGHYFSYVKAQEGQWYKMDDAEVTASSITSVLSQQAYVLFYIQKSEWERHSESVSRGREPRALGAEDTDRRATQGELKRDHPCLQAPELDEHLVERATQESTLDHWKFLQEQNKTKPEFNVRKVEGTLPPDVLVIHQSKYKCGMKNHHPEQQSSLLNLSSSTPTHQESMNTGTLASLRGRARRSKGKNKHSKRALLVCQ
USP7 block: inhibitors of human USP7 deubiquitinase | Q93009 | purified USP7, Ub-rhodamine cleavage fluorescence | inhibition, % at 20 µM | 47,000 compounds, 0.3% hits | AID 1645854
USP30 inh: inhibitors of human USP30 deubiquitinase | 47,000 compounds, 5.3% hits | inhibition, % at 25 µM | purified USP30, Ub-rhodamine cleavage fluorescence | Q70CQ3
USP8 block: human USP8 deubiquitinase inhibition; P40818; inhibition, % at 20 µM; purified USP8, Ub-rhodamine cleavage fluorescence, 30 min; 47,000 compounds, 4.2% hits
Numbers without * were called inactive; i = inactive; · = not tested or not shown. Shown are actives, neighbours in structure and some others; about 12% of the full set was active somewhere. No stated cut-off is given here; in the data, active means inhibition above about 30%; inactive means the rest.

SMILES	USP10 block	UCHL1 inh	USP17 block	USP7 block	USP30 inh	USP8 block
Cc1cc(NC(=O)c2sc(C3COc4ccccc4O3)nc2C)no1 (centres undefined)	3	0	0	1	-4	2
O=C(NCc1ccccc1)c1nc2n(n1)-c1ccccc1S(=O)(=O)N2	7	5	3	5	34*	1
Cc1sc(NC(=O)CN2CCCC2)nc1-c1ccc2c(c1)CCN2S(=O)(=O)c1ccccc1	-5	-1	39*	1	-16	10
O=C(c1cnc2ccccc2n1)N1CCC(S(=O)(=O)c2ccc(-c3ccco3)cc2)CC1	21	17	44*	21	-13	56*
Cc1cc([N+](=O)[O-])nn1CCCC(=O)Nc1ccc2c(c1)OCO2	7	7	22	2	3	45*
CC(C)(C)c1ccc(Cn2nnc3c(=O)[nH]c(C4CCN(S(=O)(=O)c5ccc(S(=O)(=O)NC6CC6)cc5)CC4)nc32)cc1	29	10	64*	14	10	33*
Cc1noc(C)c1C(=O)Nc1cccc(-c2nc3ccccc3[nH]2)c1	2	0	10	2	8	2
Cc1[nH]n2c(=O)cc(Cc3ccccc3)nc2c1-c1ccccc1	6	-5	-9	-5	14	-109
Cc1cccc(CNC(=O)Cn2cnc3c(c(C)c(C)n3-c3ccccc3)c2=O)c1	18	6	4	11	9	36*
CC(C)c1nnc(-c2ccc(=O)n(CC(=O)N3CCN(c4ccccn4)CC3)c2)o1	1	-1	-1	2	-17	1
Cc1noc(C)c1CNC(=O)c1ccc2c(c1)OCO2	-3	0	12	2	9	-2
Cc1nn(-c2nc3ccccc3o2)c2c1C(c1ccc(F)cc1)CC(=O)N2 (centres undefined)	0	5	3	2	25	0
CC(C)CCn1c(=O)c2ccccc2n2c(CCC(=O)NC3CCCCCC3)nnc12	-6	0	41*	-32	50*	27
Cc1ccc(NC(=O)COc2ccc(-c3nc(C(C)C)no3)cc2)c(F)c1	12	-1	37*	5	32*	21
O=C(Nc1cc(Cl)ccc1NCc1ccccc1)c1cc(=O)[nH]c2ccccc12	-3	-2	-22	0	-100	44*
O=S(=O)(c1ccccc1)N1CCC(Nc2cccnc2)C1 (centres undefined)	-3	-20	-41	-49	-380	13
O=C(Nc1ccc(F)cc1F)NC1CCN(c2ccccc2)C1=O (centres undefined)	12	5	73*	13	5	14
CCCn1c(=O)c2sccc2n2c(CCC(=O)NC3CCC(C)CC3)nnc12 (centres undefined)	2	4	·	9	40*	25
Cc1ncc(CO)c2c1Oc1nc(-c3cccc(Cl)c3)nc(SCC(=O)N3CCCCC3)c1C2	37*	15	82*	39*	-1	50*
COc1cc(OC)cc(C(=O)Nc2cnc(-c3ccccc3)nc2)c1	-1	7	52*	-46	17	25
Cc1ccc(Cl)cc1N1CCN(C(=O)CN2C(=O)CN(C)C(=O)c3ccccc32)CC1	-3	-4	-20	-5	-10	-17
COc1ccc(NC(=O)CSc2ncnc3c2sc2nc(CC(C)C)c4c(c23)CCC4)cc1	2	1	8	2	21	12
COc1ccc2c(CNCCC3=CCCCC3)c(C(=O)O)n(Cc3ccccc3F)c2c1	9	1	29	-27	40*	18
Cc1nc(-c2ccc(C(=O)NCc3ccc(F)cc3)cc2)cs1	8	3	52*	7	11	25
COc1ccc2c(c1)CCc1c-2n[nH]c1C(=O)NCCCN1CCN(C2CCCCC2)CC1	-3	2	7	-3	3	-45
SMILES	USP10 block	UCHL1 inh	USP17 block	USP7 block	USP30 inh	USP8 block
CCOC(=O)N1CCC(NC(=O)c2sc(-c3ccc(F)cc3)nc2C)CC1	-2	0	20	2	19	10
CC(C)=CCC[C@@](C)(O)[C@@H]1CC[C@@](C)(O)[C@H]1C	4	0	7	1	33*	4
O=C(COc1nc2ccccc2nc1N1CCOCC1)Nc1ccc(F)cc1	10	2	21	6	38*	20
Cc1ccc(F)cc1NC(=O)C1Cc2ccccc2CN1C(=O)c1ccco1 (centres undefined)	-8	-7	2	-10	-130	0
Cc1cc(C2CCCN2C(=O)c2cc(-c3ccc(F)cc3)on2)no1 (centres undefined)	2	3	6	3	16	5
O=C(O)c1cc(-c2ccccc2)n[nH]1	-1	-1	0	1	-3	-122
Cc1nc(-c2ccccc2)sc1C(=O)CSc1ccc(F)cc1	6	8	14	13	32*	20
COc1ccc(Cl)cc1C(=O)Nc1cnc(N2CCOCC2)nc1	-10	-7	·	-36	-15	-15
Cc1cc2occ(CC(=O)N3CCCCC3c3nnc(-c4cnccn4)o3)c2cc1C (centres undefined)	-1	2	8	-3	25	30*
COc1cccc(/C=C/c2nc(C#N)c(N3CCN(C(=O)c4ccc(F)cc4)CC3)o2)c1	7	-3	-10	-2	5	0
COC(=O)c1ccccc1NC(=O)C1CCCN(c2nnc(-n3cccc3)s2)C1 (centres undefined)	15	8	·	10	36*	40*
Cc1sc(NC(=O)CN2CCc3ccccc3C2)nc1-c1ccc2c(c1)CCN2C(=O)C(C)C	-10	-17	-5	-24	-241	47*
Cn1ncc(Cl)c1C(=O)Nc1ccc2nc(NC(=O)C3CCCCC3)sc2c1	19	3	38*	13	12	58*
Cc1noc(C)c1CSc1ncccc1C(=O)Nc1ccnn1C(C)c1ccncc1 (centres undefined)	-4	-6	-38	-3	-20	-192
CC(=O)N1Cc2cc(C)ccc2OC2(CCCN(Cc3ccccn3)C2)C1 (centres undefined)	2	1	6	0	5	9
O=C(CSc1nnc(-c2ccncc2)o1)N1CCCc2ccccc21	-1	0	1	3	32*	1
O=C(Nc1cc(Cl)cc(Cl)c1)c1csnn1	7	3	58*	-4	6	5
O=C(CCSc1ccc(Cl)cc1)c1cccs1	10	3	84*	11	9	7
CC(=O)N1Cc2ccccc2OC2(CCCN(CCc3ccccc3)C2)C1 (centres undefined)	-4	0	4	0	0	13
CCOC(=O)c1ccc(NC(=O)CSc2nnc(CNC(=O)c3ccccc3F)o2)cc1	4	3	20	5	10	1
